Source: PubChem BioAssay (EPA / NIEHS)
Calls of active or inactive are those of the source. How the source made its calls: active means hit-call score of the fitted dose curve at least 0.9, where 1 is the maximum; inactive means score below 0.9.

assay: CCTE_Shafer_MEA_dev_per_burst_interspike_interval: CCTE's Neural Network Formation Assay for Burst Interspike Interval, Shafer Lab (AID 2284044);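 further: mean spike spacing inside bursts as AUC over recordings on days 5 7 9 12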
Description: CCTE_Shafer_MEA_dev assay is conducted using Axion Biosystems 48 well microelectrode array (MEA) plates and Maestro recording system. Each well of the MEA plate contains a grid of 16 microelectrodes embedded in the culture surface. Electrically active cells, such as neurons, can be cultured over the electrodes, and electrical activity in these cells can be recorded extracellularly. The spontaneous firing of neurons is captured from each electrode on a microsecond timescale providing both temporally and spatially precise data. […] The CCTE_Shafer_MEA_dev assay uses primary cultures of rat cortical neurons. Recordings are made on days post-plating 5, 7, 9 and 12. As these cultures mature over time, neural networks develop functional activity and form cohesive networks in which electrical activity can be highly coordinated. CCTE_Shafer_MEA_dev_per_burst_interspike_interval is 1 of 19 assay components of the CCTE_Shafer_MEA_dev assay. It measures the average time interval between spikes (action potential firings) within a single-electrode burst (temporally-clustered group of spikes) during a recording in a microelectrode array (MEA) using Axion Biosystems Maestro 768 channel amplifier with the AxIS adaptive spike detector. The mean inter-spike interval within bursts is averaged across the actively bursting electrodes to report a well-mean value. To collapse across multiple recordings made on days post-plating 5, 7, 9 and 12, the trapezoidal area-under-the-curve of the component is calculated.Data from the assay component CCTE_Shafer_MEA_dev_per_burst_interspike_interval was analyzed into 1 assay endpoint. This assay endpoint, CCTE_Shafer_MEA_dev_per_burst_interspike_interval, was analyzed in the negative analysis fitting direction relative to DMSO as the negative control and baseline of activity. Using a type of functional reporter, gain or loss-of-signal activity can be used to understand electrical activity.
On the day prior to culture, each well was coated thoroughly with 150 uL of 0.05% polyethyleneimine (PEI, Sigma Cat P3143) in 50 mM HEPES (Sigma Cat H7523) at a pH of 8. The plate was incubated at 37C for one hour. PEI was rinsed out with 500 uL of sterile water three times. Plates were stored at 4C until the day of culture. This culture was plated at a seeding density of 1.5 x 10^5 cells/well on a 48-well MEA plate, prepared as described above. Cells were administered via a 25 uL media/laminin ([…]; Sigma Cat L2020-1MG) drop directly onto the microelectrode array, as adding the cells with the laminin results in better attachment than pre-coating with laminin. After 2 hours, an additional 475 uL of cortical media was added and the cells returned to the incubator. Exposure starts at day 0 of plating and is continued over twelve days of network development until the experiment is terminated. Cells are fed with fresh medium on DIV 5 and 9, following the recordings on those days. The entire volume of media in the well is exchanged and any vehicle or compound treatment is renewed. Complete details are found in OP-NHEERL/ISTD/SBB/TJS/2015-03-r0 (available on request, email shafer.tim@epa.gov). Measurement of the electrical activity is non-invasive, and recordings can be made from the same plate over multiple different days of the culture. In cortical neurons, this allows for the measurement of extracellular action potentials over the period during which networks form in the MEA plate.

SMILES | outcome
CO[Si](C)(CCC(F)(F)C(F)(F)C(F)(F)C(F)(F)C(F)(F)C(F)(F)F)OC | inactive
OCC(F)(F)C(F)(F)C(F)(F)C(F)(F)C(F)(F)C(F)(F)CO | inactive
CNS(=O)(=O)C(F)(F)C(F)(F)C(F)(F)C(F)(F)C(F)(F)C(F)(F)C(F)(F)C(F)(F)F | inactive
OCCCCC(F)(F)C(F)(F)C(F)(F)C(F)(F)F | inactive
NC(O)(C(F)(F)F)C(F)(F)F | inactive
OC(O)C(F)(F)C(F)(F)F | inactive
NC(=O)C(F)(F)C(F)(F)C(F)(F)C(F)(F)C(N)=O | inactive
NC(=O)C(F)(F)C(F)(F)C(F)(F)C(F)F | inactive
NC(=O)C(F)(F)C(F)(F)C(F)(F)F | inactive
C=CC(=O)OCC(F)(F)C(F)(F)C(F)(F)COC(=O)C=C | inactive
O=S(=O)(O)CCC(F)(F)C(F)(F)C(F)(F)C(F)(F)C(F)(F)C(F)(F)C(F)(F)C(F)(F)F | inactive
OCC(F)(F)C(F)(F)C(F)(F)CO | inactive
FC(F)(F)C(F)(F)C(F)(F)C(F)(F)C(F)(F)C(F)(F)C(F)(F)CCI | inactive
OCC(O)CC(F)(F)C(F)(F)C(F)(F)C(F)(F)F (centres undefined) | inactive
CCN(CCO)S(=O)(=O)C(F)(F)C(F)(F)C(F)(F)C(F)(F)C(F)(F)C(F)(F)C(F)(F)C(F)(F)F | inactive
C=CC(=O)OCCC(F)(F)C(F)(F)C(F)(F)C(F)(F)F | inactive
OCC(F)(F)C(F)(F)C(F)(F)C(F)(F)C(F)(F)C(F)(F)C(F)(F)C(F)(F)CO | inactive
O=S(=O)(O)CCC(F)(F)C(F)(F)C(F)(F)C(F)(F)F | inactive
O=C(O)C(F)(F)C(F)(F)C(F)(F)OC(F)(F)F | inactive
